Luciferase inh: blocks Photinus pyralis firefly luciferase activity; P08659; 72,000 compounds, 2.2% hits; purified firefly luciferase, luminescence, 8 min; Potency, µM (top dose mostly 57.1 µM), for the others: top-dose activity change, negative = inhibition, usual class: inhibitors; further: potency means the concentration at half of the fitted maximal effect; on the % scale 0 is the no-effect control and ±100 the full control effect; nearly all actives have a fitted effect of over 40% in size
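Substrate buffer containing 10 uM ATP (pH 7.2 imidazole, Mg2+, KCl, detergent, BSA) is dispensed, compound pinned in, then luciferase/luciferin detector mix added. After 8 min at ambient temperature, light output is measured.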
Ub-GFP proteasome: proteasome inhibitors stabilizing ubiquitin-GFP reporter | Ubiquitin-GFP reporter cells, proteasome inhibition, GFP fluorescence; response scale: untreated = 0%, 10 µM MG-132 = 100% | Potency, µM (highest dose often 45.9 µM), for the others: top-dose activation (GFP accumulation), hits mostly activators | 67,000 tested, under 10 active | AID 526; active means well fitted activation curve with a large enough effect, not every such curve was filed as active; inconclusive means small, poorly fitted or top-dose-only effect, or another doubt; inactive means no such curve, though single readings can be large or run the other way; further: potency means the concentration at half of the fitted maximal effect
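GFP accumulation read-out: laser plate cytometry counting ubiquitin(G76V)-GFP-expressing U2OS cells after 4 hr compound exposure at 37 °C. Titrations spanned 46 uM to 2.9 nM; 0% = basal, 100% = 10 uM MG-132; concentration-response curves fitted.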
HBB splicing: hemoglobin beta splicing modulation; HBB splicing reporter cell assay, activation; EGFP reporter with mutant IVS2-654 intron; response scale: normalised to 500 nM splice-correcting PNA; Potency, µM (top dose mostly 46.1 µM), for inactives: at the highest dose activation, most hits filed as activators; 65,000 compounds, 0.06% hits; AID 925; further: potency means the concentration at half of the fitted maximal effect; 0% is about no effect
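HeLa cells stably expressing EGFP interrupted by mutant beta-globin intron 2 (IVS2-654), 500/well in 2% FCS. Treated with compound for 2 days at 37C. Splicing correction scored as total well GFP intensity (488 nm excitation, 500-520 nm emission); 500 nM antisense PNA served as control.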
GBA mod: modulators of human glucocerebrosidase; Potency, µM; 48,000 compounds, 1.1% hits; purified enzyme, resorufin glucoside fluorescence (screen aimed at inhibitors), 20 min; in the data active means potency below about 15 µM; inconclusive means mostly about 16 µM to 33 µM;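 further: potency means the concentration at half of the fitted maximal effect; the screen sought inhibitors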
Target sequence (P04062 whole entry, looked up): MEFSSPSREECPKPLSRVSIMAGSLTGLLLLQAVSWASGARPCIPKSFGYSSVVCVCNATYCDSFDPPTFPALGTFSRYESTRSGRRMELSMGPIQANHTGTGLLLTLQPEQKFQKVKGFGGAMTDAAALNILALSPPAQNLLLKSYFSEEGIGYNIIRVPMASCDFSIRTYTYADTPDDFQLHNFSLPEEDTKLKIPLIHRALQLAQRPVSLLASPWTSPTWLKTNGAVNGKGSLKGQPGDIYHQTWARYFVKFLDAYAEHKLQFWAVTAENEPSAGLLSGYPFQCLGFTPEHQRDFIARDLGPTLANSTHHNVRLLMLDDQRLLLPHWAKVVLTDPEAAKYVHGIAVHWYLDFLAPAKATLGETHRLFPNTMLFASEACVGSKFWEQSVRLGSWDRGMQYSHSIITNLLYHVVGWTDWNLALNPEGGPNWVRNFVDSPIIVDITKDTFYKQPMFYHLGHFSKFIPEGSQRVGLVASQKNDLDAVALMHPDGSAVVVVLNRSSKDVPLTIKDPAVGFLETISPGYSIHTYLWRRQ
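Wild-type enzyme at 0.2 nM final in 50mM citric acid/KH2PO4, 10mM sodium taurocholate, 0.01% tween-20, pH 5.9, with resorufin beta-D-glucopyranoside at 30 uM final. Compounds titrated, 20 min at RT, red fluorescence read; AC50 from titration.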
GFP derepression: derepresses silenced GFP locus in mouse C127i cells; mouse C127i GFP locus derepression, cytometry, 30 h; Potency, µM (doses to about 46.1 µM), inactives show top-dose GFP derepression (activation); 68,000 compounds, 0.09% hits; AID 597; further: % of control where 0% means no effect
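Locus derepression in mouse mammary C127i cells whose integrated CMV-GFP reporter is normally silent; GFP expression after 30 h compound treatment was quantified by counting fluorescent cells.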
PK Bst: pyruvate kinase (B. stearothermophilus) modulation | purified pyruvate kinase, luminescence ATP production; ribose 5-phosphate activator present at AC10 | Potency, µM | 51,000 compounds, 1.2% hits; in the data active means potency below about 11 µM; inconclusive means mostly about 12 µM to 25 µM;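 the screen sought inhibitors and activators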;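 further: potency means the concentration at half of the fitted maximal effect; scaled between full activation by ribose 5 phosphate and full inhibition by luteolin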
The depositor's hits bear a star; ! = a repeat was not active; [ ] = dose if it differs, or a comment. Hits are enriched below; roughly 3.3% of the tested compounds scored in any of these assays. Unless noted, the call rests on the fitted dose curve; in most records, active means well fitted curve in the direction sought with a large enough effect; inconclusive means small, poorly fitted or top-dose-only effect, or another doubt; inactive means no such curve, though single readings can be large; an effect the other way counts as inactive or inconclusive.

Screening Cc1cc(C)c(C(=O)COC(=O)Cn2cnnn2)cc1C returned Luciferase inh 3%, Ub-GFP proteasome -4%, HBB splicing -2%, GBA mod inactive, GFP derepression 1% and PK Bst >57.
Screening C=CCNc1nc(N)c(C(=O)Nc2cc(C)on2)s1 returned Luciferase inh 20µM*, Ub-GFP proteasome -1%, HBB splicing -1% and GFP derepression 3%.
`COc1ccc(/C=N/c2nc3ccccc3n2C)cc1OC` gave Luciferase inh 20µM*, Ub-GFP proteasome inconclusive, HBB splicing 1%, GBA mod >77, GFP derepression 3% and PK Bst inactive.
`CC(=O)N1CCN(c2ccc(NCc3ccc(C)s3)cc2)CC1` gave Luciferase inh -4%, Ub-GFP proteasome 9% and HBB splicing -1%.
`CC(C)(C)C(=O)COC(=O)c1cccc(NC(=O)c2ccco2)c1` gave Luciferase inh -4%, Ub-GFP proteasome 0%, HBB splicing 2%, GBA mod >77, GFP derepression -1% and PK Bst >57.
For Cc1occc1C(=O)Nc1cc(=O)n(C)c(=O)n1C the results were Luciferase inh -1%, Ub-GFP proteasome -8%, HBB splicing 3%, GBA mod >77, GFP derepression -6% and PK Bst >57.
Screening Cc1occc1C(=O)Nc1ccc(S(=O)(=O)N2CCN(C)CC2)cc1 returned Luciferase inh 2%, Ub-GFP proteasome -1%, HBB splicing 3%, GBA mod >77, GFP derepression 3% and PK Bst >57.
For O=C(Nc1ccc2c(c1)nc1n2CCSC1)c1ccco1 the results were Luciferase inh 6.3µM*, HBB splicing -1%[0.369 µM], GFP derepression -2% and PK Bst 4.6*.
`CC(C)(C)n1ncc2c(=O)n(CC(=O)OCc3ccccc3)cnc21` gave Luciferase inh 0.4µM*, Ub-GFP proteasome -6%, HBB splicing 3%, GBA mod >77, GFP derepression 0% and PK Bst 0.54*.
Cc1cccc(NC(=O)Nc2cccc(F)c2)n1 was read as Luciferase inh -7%, Ub-GFP proteasome -20%, HBB splicing 0% and GFP derepression 0%.
CCN(CC)c1ccc(NC(=O)Nc2cccc(C(C)=O)c2)cc1 was read as Luciferase inh 7.9µM*, Ub-GFP proteasome 2%, HBB splicing 2%, GBA mod >77, GFP derepression 1% and PK Bst 9*.
Screening O=c1c(-c2cc(F)cc(F)c2)nc2cnc(N3CCOCC3)nc2n1CCc1ccccc1 returned Luciferase inh -1%[11.4 µM], Ub-GFP proteasome -2%, HBB splicing 2% and GFP derepression -2%[9.22 µM].
`CCOC(=O)C1=C(C)NC(C)=C(C(=O)OC)[C@H]1c1cccc(Cl)c1Cl` gave Luciferase inh 0%, Ub-GFP proteasome -2%, HBB splicing -1% and GFP derepression 1%.
For O=C(c1cc(-c2ccc(F)cc2)on1)N1CCCC1 the results were Luciferase inh 13µM*, Ub-GFP proteasome 3%, HBB splicing -3%, GBA mod >77 and GFP derepression 0%.
Screening CC(C)[C@H](NC(=O)OC(C)(C)C)[C@@H](O)CC(=O)OC(C)(C)C returned Luciferase inh 1%[11.4 µM] and HBB splicing 2%[9.22 µM].
Screening CC(=NCc1ccco1)c1c(C)[nH]n(-c2nc3ccccc3s2)c1=O returned Luciferase inh 2µM*, Ub-GFP proteasome 8%, HBB splicing -1%, GBA mod >77 and GFP derepression 1%.
Screening COc1ccc2c(c1OC)C(=O)N1c3ccccc3SC21 (stereo not given) returned Luciferase inh 5µM*, GFP derepression 10%[20.6 µM] and PK Bst inactive.
`O=Nc1ccc2oc(=O)ccc2c1` gave Luciferase inh -15%, Ub-GFP proteasome 2%, HBB splicing 4% and GFP derepression -1%.
Nc1ccc2oc(-c3ccccn3)nc2c1 was read as Luciferase inh 20µM*, Ub-GFP proteasome 4%, HBB splicing 0%[57.5 µM], GBA mod >77 and GFP derepression 0%.
Screening Cc1nnc(SCc2nnc(-c3ccccc3Br)o2)n1-c1ccccc1 returned Luciferase inh 0%, Ub-GFP proteasome -10%, HBB splicing -1%, GBA mod >77, GFP derepression 2% and PK Bst >57.
`Clc1nc(NCCc2ccccc2)c2ncn(-c3ccccc3)c2n1` gave Luciferase inh 1%[11.4 µM], Ub-GFP proteasome -7%[9.17 µM], HBB splicing -2%[9.22 µM] and GFP derepression 9%[9.22 µM].
For COc1ccc(-c2nc(C#N)c(NCCc3ccccc3)o2)cc1OC the results were Luciferase inh 13µM*, Ub-GFP proteasome 4%, HBB splicing 5%[0.369 µM], GBA mod >77, GFP derepression 3% and PK Bst inactive.
For N#Cc1nc(-c2ccc(OCc3ccc(Cl)cc3)cc2)oc1N1CCC(C(N)=O)CC1 the results were Luciferase inh 0%, Ub-GFP proteasome -4%, HBB splicing 7%[0.369 µM], GBA mod >77, GFP derepression 4% and PK Bst 0.078*.
`COc1ccc2[nH]c3nc(SC(C)C)nnc3c2c1` gave Luciferase inh 1.6µM*, Ub-GFP proteasome -2%, HBB splicing 0%[57.5 µM], GBA mod >77, GFP derepression 1% and PK Bst 4.5*.
Screening Cc1nc(N2CCOCC2)c2nc(-c3ccccc3)n(CCN3CCCCC3)c2n1 returned Ub-GFP proteasome 18% and HBB splicing -1%.
CN1CCN(c2ccc(NC(=O)c3ccc4c(c3)OCO4)cc2)CC1 was read as Luciferase inh 25µM*, Ub-GFP proteasome -3%, GBA mod >77 and GFP derepression 4%.
CC(=O)c1c(C)[nH]c(C(=O)NCc2ccccn2)c1C was read as Luciferase inh -1%, Ub-GFP proteasome -7%, HBB splicing 0%, GBA mod >77, GFP derepression 3% and PK Bst >57.
O=C(NC1CCCCC1)c1noc2c1CCCCC2 was read as Luciferase inh 20µM*, Ub-GFP proteasome 19%, HBB splicing -2%, GBA mod >77 and GFP derepression 6%.
`COc1cc2cc(C(=O)Nc3ccccc3)c(N)nc2cc1OC` gave Luciferase inh 10µM*, Ub-GFP proteasome 5%, HBB splicing 0%[57.5 µM], GBA mod >77, GFP derepression -2% and PK Bst inactive.
Screening OCC1OC(c2ccccc2)C=CC1Oc1ccc(C2CCCC2)cc1 (stereo not given) returned HBB splicing 4%[9.22 µM].

Bioassay records deposited in PubChem by National Center for Advancing Translational Sciences (NCATS).
